# Shown are actives, neighbours in structure and some others; about 1.5% of the full set was active somewhere.
# HePTP inhibitor – human HePTP phosphatase inhibition | P35236 | recombinant HePTP phosphatase activity, OD absorbance | inhibition, % at 20 µM | hit rate 0.64% among 110,000 | AID 521; in the data active = inhibition above about 50%
# Hsp90 block – displaces geldanamycin probe from tumor Hsp90; P07900; NCI-N417 lysate Hsp90, Cy3B-geldanamycin FP displacement; inhibition, % at 30 µM; hit rate 0.35% among 64,000; AID 429;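 active = inhibition above 50%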
# Cdc25B inh – human M-phase inducer phosphatase 2 inhibition. P30305. inhibition, %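 (compounds tested at 10 µM final in the well)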. hit rate 0.1% among 65,000. AID 368. recombinant Cdc25B, OMFP fluorescence Ex485/Em525; in the data active = inhibition above about 50%
# PLAP activator – activates human placental alkaline phosphatase; purified PLAP enzyme, luminescent substrate read-out; hits give high values; P05187; hit rate 1.2% among 96,000; activation fold at 20 µM; in the data active = activation fold above about 2
# Target sequence (P05187 whole entry, looked up): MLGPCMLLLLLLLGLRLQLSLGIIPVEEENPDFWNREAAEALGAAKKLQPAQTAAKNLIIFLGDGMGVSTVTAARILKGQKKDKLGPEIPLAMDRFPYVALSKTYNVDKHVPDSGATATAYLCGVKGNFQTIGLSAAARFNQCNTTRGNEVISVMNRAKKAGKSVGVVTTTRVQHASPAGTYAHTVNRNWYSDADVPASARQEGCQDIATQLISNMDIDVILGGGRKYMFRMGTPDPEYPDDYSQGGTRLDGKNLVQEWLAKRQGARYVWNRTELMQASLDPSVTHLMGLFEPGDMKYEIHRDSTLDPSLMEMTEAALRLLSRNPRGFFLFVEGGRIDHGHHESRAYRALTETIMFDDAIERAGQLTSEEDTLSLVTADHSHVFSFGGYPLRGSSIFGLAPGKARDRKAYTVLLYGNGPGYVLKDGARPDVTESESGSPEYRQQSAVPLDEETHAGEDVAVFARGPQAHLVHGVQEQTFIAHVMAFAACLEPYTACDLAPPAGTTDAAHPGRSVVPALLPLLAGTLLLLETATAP
# MKP-1 inh – blocks human MKP-1 phosphatase activity; P28562; recombinant MKP-1, OMFP hydrolysis fluorescence; inhibition, %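 (compounds tested at a single concentration somewhere between 10 and 100 µM)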; hit rate 0.15% among 65,000;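 active = inhibition above about 50%, limit read from the data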
# TNAP act mid DEA – human TNAP activation, intermediate phosphate acceptor | AID 813 | 64,000 tested, under 10 active | P05186 | purified TNAP, CDP-star luminescence, 100 mM DEA, 30 min; hits give high values; scale: 0 levamisole-inhibited, 1 vehicle-only enzyme | activation factor at 20 µM;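 active = activation factor of at least 2 at 20 µM, relative to controls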
# Numbers stand for hits; . = inactive; / = not tested or not shown.
SMILES,HePTP inhibitor,Hsp90 block,Cdc25B inh,PLAP activator,MKP-1 inh,TNAP act mid DEA
CCOC(=O)c1ccc(-c2ccc(/C=C3/C(=O)NC(=O)N(c4ccc(OC)cc4)C3=O)o2)cc1,.,/,/,/,/,/
O=C(c1n[nH]c(=O)c2ccccc12)N1CCN(C2c3ccccc3-c3ccccc32)CC1,.,89.7,.,.,51.8,.
CC(C)c1ccc(N2C(=O)NC(=O)/C(=C/c3ccc([N+](=O)[O-])o3)C2=O)cc1,88,/,/,/,/,/
COc1ccc(O)c(/C=N\NC(=O)CCn2nnc3ccccc32)c1,/,/,/,2.1,/,/
COc1cc(/C=C(\C#N)C(=O)c2ccccc2)ccc1O,.,/,/,/,/,/
O=C(NC(=S)Nc1cc([N+](=O)[O-])cc(Cl)c1O)c1cccnc1,103,/,/,/,/,/
CC1=CC(C#N)(C#N)C(C#N)(C#N)C(c2ccccc2)N1 (centres undefined),.,51,.,.,.,.
Cc1c(C(=O)OC(C)C)sc(NC(=O)C(C)(C)C)c1C(=O)OC(C)C,.,/,/,/,/,/
C=C(Br)Cn1c(CC)nc2ccccc21,/,/,/,.,/,/
COC(=O)c1ccc(C(=O)OC)c(NC(=O)c2cc(Cl)ccc2Cl)c1,102.1,/,/,/,/,/
O=c1[nH]c2c(cc1CNCCN1CCOCC1)c(-c1cccc(F)c1)nn2-c1ccccc1,.,.,.,2,.,.
Cc1ccc(NC(=O)c2c(NC(=O)c3cccs3)sc3c2CCCCC3)c(C)c1,.,/,/,/,/,/
O=C(CSc1nc2ccccc2s1)CSc1nc2ccccc2s1,.,/,/,.,/,/
Cc1c(Cl)cccc1N=C1NC(=O)/C(=C/c2cccc(O)c2)S1,.,/,/,/,/,/
Cc1cc(C)nc(Nc2n[nH]c(-c3ccc(N)cc3)n2)n1,/,/,/,2.4,/,/
O=C(/C=C/c1ccco1)Nc1ccccc1[N+](=O)[O-],84,/,/,/,/,/
c1ccc(-c2nnc(CSc3nc4ccccc4[nH]3)o2)cc1,.,.,.,2.2,.,.
NC(=O)CNC1CC(=O)N(c2ccc(Br)cc2)C1=O (centres undefined),.,/,/,/,/,/
COc1ccccc1N(CC(=O)NC(C)(C)C)S(=O)(=O)c1ccccc1,106,/,/,/,/,/
COc1ccc(-n2c(COc3ccc4ccccc4c3)nnc2SCC(=O)NCc2ccco2)cc1,/,/,/,2,/,/
Cc1ccc(/C=N/Nc2ncc(Cl)cc2Cl)s1,/,/,/,2.8,/,/
O=C(NCc1cccs1)C1CCN(c2nc3ccccc3o2)CC1,.,.,.,.,.,.
CCCNC(=O)Nc1ccc2c(c1)nc(C)n2C,/,/,/,.,/,/
O=[N+]([O-])c1ccc(N2CCN(S(=O)(=O)c3ccccc3)CC2)cc1NCCc1ccccc1,.,/,/,/,/,/
CCOc1cc(C(c2c(C)[nH][nH]c2=O)c2c(C)[nH][nH]c2=O)ccc1OC(=O)c1cccc([N+](=O)[O-])c1,/,/,/,.,/,/
SMILES,HePTP inhibitor,Hsp90 block,Cdc25B inh,PLAP activator,MKP-1 inh,TNAP act mid DEA
C[C@H](Cc1ccc(O)c(O)c1)[C@@H](C)Cc1ccc(O)c(O)c1,/,98,/,/,/,/
CC(OCc1ccccc1)C(NC(=O)OC(C)(C)C)C(=O)Nc1nccs1 (centres undefined),.,/,/,/,/,/
O=C(Nc1ccc([N+](=O)[O-])cn1)C1c2ccccc2Oc2ccccc21,.,/,/,/,/,/
COCCN(C(=O)CSc1nnc(Nc2ccccc2F)s1)c1c(N)n(Cc2ccccc2)c(=O)[nH]c1=O,/,/,/,2.2,/,/
CCCCOc1ccc(C(=O)NCC(=O)NCC(=O)OCC)cc1,.,.,91,.,.,.
O=C(N/N=C\c1ccc([N+](=O)[O-])o1)c1nc(-c2ccccc2)cc(-c2ccccc2)n1,50.8,/,/,/,/,/
COc1ccc(NC(=S)N2C3CCC2CC(NC(=O)NC24CC5CC(CC(C5)C2)C4)C3)c(OC)c1 (centres undefined),/,/,/,2.5,/,/
CCC(C)c1ccc(NC(=O)CCc2ccccc2)cc1 (centres undefined),.,/,/,/,/,/
COc1ccc(C2=CSC3=C(C(=O)c4cccc(S(=O)(=O)N(C)C)c4)CCN23)cc1,/,/,/,2.9,/,/
COc1ccc(C(=O)c2ccc(Cl)cc2Cl)cc1,/,/,/,.,/,/
O=C(CSc1nc2ccccc2[nH]1)Nc1cc(Cl)ccc1Cl,.,/,/,/,/,/
O=C1NC(=S)N/C1=C/c1ccc(-c2cc([N+](=O)[O-])ccc2Cl)o1,80.2,/,/,/,/,/
O=C(CCCN1C(=O)/C(=C/c2ccc(F)cc2)SC1=S)Nc1cccc(C(=O)O)c1,.,/,/,/,/,/
Cc1[nH]nc2ncc(C(=O)c3ccccc3O)cc12,.,/,.,2.1,.,.
Cc1nc(SCc2ccccc2C)n[nH]1,.,.,.,2,.,.
O=C1NC(=S)N(c2ccccc2F)C(=O)/C1=C/c1ccc(OCc2cccc(C(=O)O)c2)cc1,102,/,/,/,/,/
Cc1ccc(N2C(=O)CN=C2Nc2nc(C)cc(C)n2)c(C)c1,.,/,/,/,/,/
COc1cc(-c2ccc(NC(=O)c3cccc(F)c3)c(OC)c2)ccc1NC(=O)c1cccc(F)c1,.,/,/,/,/,/
CCOc1ccc(/C=C2\SC(=S)N(NC(=O)c3ccccc3)C2=O)cc1,.,/,/,/,/,/
CCCCNCCCCOc1cccc(Cl)c1,.,/,/,/,/,/
COc1ccc(/C=C2\SC(=Nc3cccc(Cl)c3Cl)NC2=O)c(OC)c1,.,/,/,/,/,/
O=C(NC(NC(=O)c1ccccc1)c1cccc([N+](=O)[O-])c1)c1ccccc1,104,/,/,/,/,/
COCCCn1c(N)c(-c2nc3ccccc3n2C)c2nc3ccccc3nc21,/,/,/,2,/,/
CCCCNS(=O)(=O)c1ccc(OC)cc1,/,/,/,.,/,/
O=C(c1cccc([N+](=O)[O-])c1)c1ccc2c(c1)C(=O)NC2=O,104,/,/,/,/,/
SMILES,HePTP inhibitor,Hsp90 block,Cdc25B inh,PLAP activator,MKP-1 inh,TNAP act mid DEA
Cc1ccc(C(=O)c2cn[nH]c2-c2ccccc2O)cc1,/,/,/,2,/,/
Cc1ccc(C(O)c2nc3ccccc3n2C(C)C)cc1 (centres undefined),.,.,.,2.6,.,.
CCC(C(=O)Nc1cc(C(=O)OC)ccc1C(=O)OC)c1ccccc1 (centres undefined),.,/,/,/,/,/
C/C(N)=C(/C#N)C(=O)COC(=O)CCS(=O)(=O)c1ccccc1,/,/,/,.,/,/
Cc1ccc(NC2=NCC(=O)N2c2ccc3c(c2)OCCO3)c(C)c1,.,.,.,/,.,.
CCC(C)(C)NC(=O)CN(C(=O)CNS(=O)(=O)c1ccc(C)cc1)c1ccc2c(c1)OCCO2,.,.,.,2,.,.
Cc1cc(I)ccc1NC(=O)COc1cccc(C)c1C,.,/,/,/,/,/
COC(=O)c1ccccc1NC(=O)CSc1n[nH]c(CC(C)C)n1,.,.,.,2.4,.,.
COc1cccc(NC(=O)c2c(-c3ccccc3Cl)noc2C)c1,.,/,/,/,/,/
COc1cc(C(=O)NN2C(=O)/C(=C/c3ccc(OC)c(OC)c3)SC2=S)ccc1O,.,/,/,/,/,/
Cc1cc(C)c2nc3s/c(=C/c4cccn4-c4ccc([N+](=O)[O-])cc4)c(=O)n3c2c1,85,/,/,/,/,/
O=C1N/C(=N\N=C\c2cccnc2)SC1Cc1ccc(SC(F)F)cc1 (centres undefined),/,/,/,2.1,/,/
COc1ccc(C(=O)/C=C/Nc2ccccc2I)cc1OC,.,/,/,/,/,/
CCN(C(=O)CSc1nc(-c2ccccc2)c(-c2ccccc2)[nH]1)C1CCS(=O)(=O)C1 (centres undefined),/,/,/,.,/,/
CCOc1ccc(N2C(=O)/C(=C/c3ccc(I)o3)C(=O)NC2=S)cc1,103,/,/,/,/,/

# Assay outcomes (PubChem)
